Assay results published in PubChem BioAssay (NCI).
The panel holds about 83,000 compounds, 20% with a hit somewhere; the sample as a whole holds those more often.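 Note: values are percent growth. 100 is the growth of untreated cells, values between 100 and 0 indicate rising inhibition; between -100 and 0 indicates cell death.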 Unmarked numbers belong to inactive results. The source made the active and inactive calls. How the source made its calls: active means growth percent below 10; inactive means the rest.

Legend:
Experiment in all cases: NCI-60 one-dose screen, 48 h (100 = growth as untreated, 0 = no growth, -100 = all killed)
Conditions in all cases: 10 µM unless noted
[1] = test system: HCT-15 colon
[2] = test system: HT29 colon
[3] = test system: SNB-75 CNS
[4] = test system: SNB-19 CNS
[5] = test system: U251 CNS
[6] = test system: PC-3 prostate
[7] = test system: SK-MEL-5 melanoma
[8] = test system: UACC-62 melanoma
[9] = test system: LOX IMVI melanoma
[10] = test system: SK-MEL-28 melanoma
[11] = test system: EKVX NSCLC
[12] = test system: SN12C renal
[13] = test system: UO-31 renal
[14] = test system: ACHN renal
[15] = test system: CAKI-1 renal
[16] = test system: A498 renal
[17] = test system: CCRF-CEM leukemia
[18] = test system: MOLT-4 leukemia
[19] = test system: SK-MEL-2 melanoma
[20] = test system: TK-10 renal

Compound | growth [1] | growth [2] | growth [3] | growth [4] | growth [5] | growth [6] | growth [7] | growth [8] | growth [9] [%] | growth [10] | growth [11] | growth [12] | growth [13] | growth [14] | growth [15] | growth [16] | growth [17] | growth [18] | growth [19] | growth [20]
COc1cc(-c2nc(SCC(C)C)nc(Nc3cccc4ccccc34)c2C#N)cc(OC)c1OC | 74.3% | 89.9% | 94.3% | 106% | 59.1% | 57.1% | 95.5% | 86.5% | 103 | 110% | 98.7% | 92.6% | 67.9% | 98.4% | 68.5% | 74.3% | 75% | 64.3% |  | 
O=CC1(C2(C=O)c3ccccc3-c3ccccc32)c2ccccc2-c2ccccc21 | -36.4% (active) | -53.9% (active) | -79.2% (active) | -83% (active) | -63% (active) | -64.5% (active) | -83.7% (active) | -61.5% (active) |  | -38.2% (active) | -78.4% (active) | -29.1% (active) | -89.3% (active) | -79% (active) | -78.2% (active) | -84.1% (active) | -5.1% (active) | -47.4% (active) | -44.4% (active) | -79.9% (active)
CN(C)Cc1ccc(NC(=O)c2cncc(C#Cc3cnc(N)c4ncccc34)c2)cc1F | -55.7% (active) | 3.71% (active) | 123% | 87.2% | 74.8% | 75.2% | 77.3% | 94.2% |  | -48.2% (active) | 93.4% | 86.4% | 108% | 61.1% | 87.7% | 73.9% | 4.73% (active) | 76.3% | 88.6% | 141%
COc1ccc(-c2csc(N(C(=O)N3CCN(c4cc5c(cc4F)c(=O)c(C(=O)O)cn5C4CC4)CC3)c3ccccc3)n2)cc1 | 9.72% (active) | 3.36% (active) | 22.5% | 20.8% | 19.1% | 9.97% (active) | -21.6% (active) | 13% |  | 36.3% | 15.8% | 6.41% (active) | 4.2% (active) | -62.5% (active) | 6% (active) | 3.67% (active) | 24.9% | 16% | 0.424% (active) | 32.1%
Cc1ccc(-c2nc(N3CCNCC3)c3oc(-c4ccccc4)nc3n2)cc1 | -77.7% (active) | -93.8% (active) | 85.4% | 16.7% | -98.2% (active) | -81.5% (active) | 70.9% | 91.3% |  | -81.3% (active) | 101% | -84.3% (active) | -90.6% (active) | -99.8% (active) | 40.5% | 95.7% | -76% (active) | -68.8% (active) | 61.2% | -98.6% (active)
O=C(c1ccc(-c2nc(CSc3nc4ccccc4s3)no2)cc1)N1CCSCC1 | 68.5% | 40.8% | 91.9% | 87.7% | 61.6% | 63.5% | 24.6% | 59.9% |  | 96.6% | 47.1% | 82.3% | 55.6% | 60.4% | 63.5% | 82.1% | 71.2% | -1.49% (active) | 45.7% | 55.1%
O=C(CI)NC1Oc2ccccc2-c2oc(=O)c(-c3ccccc3)cc21 (configuration not stated) | -83% (active) | -55% (active) | -20.9% (active) | 80.8% | -48.6% (active) | -72.8% (active) | 85.5% | -22.8% (active) |  | 46.3% | 70.4% | -71.2% (active) | -94.7% (active) | -91.3% (active) | -100% (active) | 82.1% | -23.4% (active) | -25.8% (active) | -16.4% (active) | -73.5% (active)
